Laboratory results as given in PubChem BioAssay (NCATS).
Records with an inconclusive call do not appear. Calls of active or inactive are those of the source. Unless noted, calls follow the shape of the dose curve; as a rule, active = well fitted inhibition curve with a large enough effect; inconclusive = small, poorly fitted or top-dose-only effect; inactive = flat fitted curve, though single readings scatter.

What was measured:
[1] = qHTS for Inhibitors of the Functional Ribonucleoprotein Complex (vRNP) of Lassa (LASV) Arenavirus: LASV Primary Screen - GLuc reporter signal (AID 1347082; calls by dose curve; tested in HEK293 reporter line; also: % is scaled to controls: 0 for no effect and ±100 for the full control effect; nearly all actives have a fitted effect of over 60% in size)
[2] = qHTS for Inhibitors of the Functional Ribonucleoprotein Complex (vRNP) of Lassa (LASV) Arenavirus: Viability assay - alamar blue signal for LASV Primary Screen (AID 1347083; calls by dose curve; tested in HEK293 reporter line; also: nearly all actives have a fitted effect of over 80% in size; also: potency is read from the fitted curve at half-maximal effect; as to activity change, negative = reduced viability: % is scaled to controls: 0 for no effect and ±100 for the full control effect)
[3] = qHTS for Inhibitors of the Functional Ribonucleoprotein Complex (vRNP) of Lymphocytic Choriomeningitis Arenaviruses (LCMV): Viability assay - alamar blue signal for LCMV Primary Screen (AID 1347085; calls by dose curve; tested in HEK293 reporter line; also: nearly all actives have a fitted effect of over 80% in size; also: potency is read from the fitted curve at half-maximal effect; as to activity change, negative = lower viability: % is scaled to controls: 0 for no effect and ±100 for the full control effect)
[4] = target: Nucleoprotein (Lymphocytic choriomeningitis virus (strain Armstrong)) (UniProt P09992); assay: qHTS for Inhibitors of the Functional Ribonucleoprotein Complex (vRNP) of Lymphocytic Choriomeningitis Arenaviruses (LCMV): LCMV Primary Screen - GLuc reporter signal (AID 1347086; calls by dose curve; also: nearly all actives have a fitted effect of over 70% in size; also: potency is read from the fitted curve at half-maximal effect; as to activity change, negative = inhibition: % is scaled to controls: 0 for no effect and ±100 for the full control effect)
Nucleoprotein (Lymphocytic choriomeningitis virus (strain Armstrong)), sequence (P09992 whole entry, looked up): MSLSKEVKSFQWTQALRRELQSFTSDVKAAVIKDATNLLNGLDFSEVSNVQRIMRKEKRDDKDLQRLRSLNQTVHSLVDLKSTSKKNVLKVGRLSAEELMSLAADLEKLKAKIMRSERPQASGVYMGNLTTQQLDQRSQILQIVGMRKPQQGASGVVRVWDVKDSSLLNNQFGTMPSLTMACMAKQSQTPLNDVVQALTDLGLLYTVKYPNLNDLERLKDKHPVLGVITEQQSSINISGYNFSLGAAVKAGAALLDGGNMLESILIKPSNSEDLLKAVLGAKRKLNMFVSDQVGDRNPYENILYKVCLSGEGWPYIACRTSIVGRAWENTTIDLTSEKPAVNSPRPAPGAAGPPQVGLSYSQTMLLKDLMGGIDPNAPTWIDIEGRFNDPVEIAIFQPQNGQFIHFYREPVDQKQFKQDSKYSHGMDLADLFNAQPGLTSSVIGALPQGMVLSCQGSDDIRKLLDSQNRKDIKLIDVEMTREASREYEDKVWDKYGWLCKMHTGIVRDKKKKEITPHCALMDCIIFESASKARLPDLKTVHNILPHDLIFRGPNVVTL

CRL-7250 = normal cell line; assay: qHTS assay to identify novel small-molecules to repurpose for Merkel cell carcinoma treatment (AID 1296009); settings: MCC and control cell lines, CellTiter-Glo viability, 72 h; series mostly up to 92 µM; also: nearly all actives have a fitted effect of over 60% in size
Method in brief: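 qHTS format: cells treated with library compounds in DMSO across 8 (NPC) or 11 (MIPE) concentrations. Readout after 72 hr at 37 degree celsius was CellTiter-Glo luminescence.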

COC(=O)N1CCN(Cc2cccc(NC(=O)Nc3ccc(C)nc3)c2F)CC1
inactive: Potency [1] | Potency [2] | Potency [3] | Potency [4] | Potency (CRL-7250)

CC(C)(C)[C@H](NC(=O)c1ccc(N)c(Cl)c1)C(=O)N1CCC[C@@H]1C(=O)N[C@H](C#N)CC(=O)O
inactive: activity change, negative = inhibition [1] -4.12% [at 5.82 µM] | activity change, negative = reduced viability [2] 2.61% [at 5.82 µM] | activity change, negative = lower viability [3] 8.73% [at 5.82 µM] | activity change, negative = inhibition [4] 63.3% [at 5.82 µM] | outcome (CRL-7250) inactive [at 4.96 µM]

C[C@@H]1O[C@@H](O[C@H]2[C@H](O[C@H]3CC[C@@]4(C)C(CC[C@]5(C)C4CC=C4C6CC(C)(C)CC[C@]6(C(=O)O[C@@H]6O[C@H](CO[C@@H]7O[C@H](CO)[C@@H](O[C@@H]8O[C@@H](C)[C@H](O)[C@@H](O)[C@H]8O)[C@H](O)[C@H]7O)[C@@H](O)[C@H](O)[C@H]6O)CC[C@]45C)[C@]3(C)CO)OC[C@H](O)[C@@H]2O)[C@H](O)[C@H](O)[C@H]1O (stereo partly drawn)
inactive: outcome (CRL-7250) inactive [at 9.27 µM]

COc1ccc2cc(-c3nc(-c4ccc(S(C)=O)cc4)[nH]c3-c3ccncc3)ccc2c1 (stereo not drawn)
inactive: Potency [1] | Potency (CRL-7250)
active: Potency [2] 24.3 µM | Potency [3] 4.85 µM | Potency [4] 17.2 µM

CCc1cc2c(cc1CC)CC(NCC(O)c1ccc(O)c3[nH]c(=O)ccc13)C2 (stereo not drawn)
inactive: Potency (CRL-7250)

C=C[C@@H]1CN2CCC1C[C@@H]2C(O)c1ccnc2ccc(OC)cc12 (stereo partly drawn)
inactive: Potency [1] | Potency [2] | Potency [3] | Potency [4] | Potency (CRL-7250)

CC/C=C\C(O)C(O)C1=C(C)C(=O)C2(O1)C(=O)NC(OC)(C(=O)c1ccccc1)C2O (stereo not drawn)
inactive: Potency (CRL-7250)

O=C1Nc2ccc(I)cc2C1=Cc1cc(Br)c(O)c(Br)c1
inactive: Potency [1] | Potency [2] | Potency [3] | Potency [4] | Potency (CRL-7250)

CC1(C)[C@H]2CC[C@]3(C)[C@@H](C(=O)C=C4[C@@H]5C[C@@](C)(C(=O)O)CC[C@]5(C)CC[C@]43C)[C@@]2(C)CC[C@@H]1O
inactive: Potency [1] | Potency [2] | Potency [3] | Potency [4] | Potency (CRL-7250)

CC(=O)OC1C(O)C(C)=C(CCC(C)CC(=O)O)C2(C)CCCC(C)(C)C12 (stereo not drawn)
inactive: Potency (CRL-7250)

C[C@H]1CC[C@@H]2N(C1)C[C@@H]1[C@H]([C@@H](O)[C@H](O)[C@]3(O)[C@H]1C[C@@]14OC5(O)[C@@H](C[C@@H](O)[C@@H]31)[C@]4(C)CC[C@@H]5O)[C@]2(C)O
inactive: Potency (CRL-7250)

O=C(O)C1=NC(C(=O)O)CC(C=CN2c3cc(O)c(OC4OC(CO)C(O)C(O)C4O)cc3CC2C(=O)O)=C1 (stereo not drawn)
inactive: Potency [1] | Potency [2] | Potency [3] | Potency [4] | Potency (CRL-7250)

NC1CCC(Nc2nc(Nc3ccc(C(=O)N4CCCCC4)cc3)c3ncn(-c4cccc(F)c4)c3n2)CC1 (stereo not drawn)
inactive: Potency [1] | Potency [2] | Potency [3] | Potency [4] | Potency (CRL-7250)

CCNC(=O)Nc1ccc(Oc2ncnc(N)c2C=NOC)cc1Cl
inactive: Potency [1] | Potency [2] | Potency [3] | Potency [4] | Potency (CRL-7250)

CN(C)c1ccccc1CN1CCCN(Cc2ccccc2N(C)C)C1c1ccncc1
inactive: Potency [1] | Potency [2] | Potency (CRL-7250)

OC[C@H]1O[C@@H](Oc2cc(O)cc(C=Cc3ccc(O)cc3)c2)[C@H](O)[C@@H](O)[C@H]1O
inactive: Potency [1] | Potency [2] | Potency [3] | Potency [4] | Potency (CRL-7250)

CC(C)(O)[C@H]1CC[C@@](C)([C@H]2[C@@H](O)C[C@@]3(C)[C@@H]4C[C@H](O[C@@H]5O[C@H](CO)[C@@H](O)[C@H](O)[C@@H]5O)[C@H]5C(C)(C)[C@@H](O[C@@H]6OC[C@@H](O)[C@H](O)[C@@H]6O)CC[C@@]56C[C@@]46CC[C@]23C)O1
inactive: Potency [1] | Potency [2] | Potency [3] | Potency [4] | Potency (CRL-7250)

CCOC(=O)O[C@]1(C(=O)OCCl)CC[C@@H]2[C@H]3CCC4=CC(=O)C=C[C@]4(C)[C@@H]3[C@@H](O)C[C@@]21C
inactive: Potency [1] | Potency [2] | Potency [3] | Potency [4] | Potency (CRL-7250)

O=C(NNC(=O)c1ccc(CNS(=O)(=O)c2ccc(F)c(Cl)c2)cc1)c1ccccc1
inactive: Potency [1] | Potency [2] | Potency [3] | Potency [4] | Potency (CRL-7250)

CC(C)(Cc1ccc2ccccc2c1)NC[C@@H](O)COc1cccc(Cl)c1C#N
inactive: Potency [1] | Potency [2] | Potency [3] | Potency [4] | Potency (CRL-7250)

COc1cc(/C=C/C(=O)OC2CC3CCC2(C)C3(C)C)ccc1O (stereo not drawn)
inactive: Potency [1] | Potency [2] | Potency [3] | Potency [4] | Potency (CRL-7250)

COc1cc(O)c2c(c1)C(=O)c1cc(C)cc(O)c1C2=O
inactive: Potency [1] | Potency [2] | Potency [3] | Potency [4] | Potency (CRL-7250)

NC(=O)NN=Cc1ccc([N+](=O)[O-])o1
inactive: Potency [1] | Potency [2] | Potency [3] | Potency [4] | Potency (CRL-7250)
